Here are results for 39 compounds from PubChem BioAssay (NCATS).

Molecules are shown by their SMILES. Inconclusive results are not listed. Active and inactive are the calls of the source. Calls follow the shape of the dose curve; as a rule, active = well fitted cell-killing curve with a large enough effect; inconclusive = small, poorly fitted or top-dose-only effect, or effect the other way; inactive = no such curve, though single readings can be large or run the other way.
Potency is read from the fitted curve at half-maximal effect.

The nature of the assay: Viability qHTS for spleen associated tyrosine kinase inhibitor (SYKi) naive MV4-11 cells (AID 1963823). Also: nearly all actives have a fitted effect of over 40% in size. To be noted: MV4-11 AML viability, CellTiter-Glo luminescence, 72 h; series mostly up to 45 µM; viability (% of control): at the top concentration. The method, boiled down:
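SYK inhibitor-naive MV4-11 cells, 500 per well, exposed to compounds for 72 hr at 37 C, 5% CO2. Viability read as CellTiter-Glo luminescence after 10 min at room temperature.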
(In general: In qHTS, concentration-response curves come from the screen itself.)
For `CCCC(Nc1nc(-c2ccc(NC(=O)NCC)c(OC)c2)ncc1C)c1cccnc1` (centres undefined), the Potency is 0.058 µM (active).

As for `CC(C)=CCCC1(C)Oc2cc3c(c4c2C2C(O4)C(C)(O)CCC21)CN(C(CCC(=O)O)C(=O)O)C3=O` (centres undefined), the “viability (% of control)” value is 70.7% [at 17.3 µM] (inactive).

In the case of `CCOC(=O)CCC(=O)O[C@H]1[C@H](O[C@@H]2[C@@H](C)[C@H](O[C@H]3C[C@@](C)(OC)[C@@H](O)[C@H](C)O3)[C@@H](C)C(=O)O[C@H](CC)[C@@](C)(O)[C@H](O)[C@@H](C)C(=O)[C@H](C)CC2(C)O)O[C@H](C)C[C@@H]1N(C)C` (some centres undefined), the “viability (% of control)” value is 63% (inactive).

As to `OCC1OC(Oc2cc(O)cc(/C=C/c3ccc(OC4OC(CO)C(O)C(O)C4O)cc3O)c2)C(O)C(O)C1O` (centres undefined), the “viability (% of control)” value was 71.4% [at 17.3 µM] (inactive).

For `O=C1OCc2cc3cccc(O[C@@H]4O[C@H](CO)[C@@H](O)[C@H](O)[C@H]4O)c3c(O)c21`, the “viability (% of control)” value is 102% (inactive).

`C=C(CCO[C@@H]1O[C@H](CO)[C@@H](O)[C@H](O)[C@H]1O)C(=O)O`: the “viability (% of control)” value was 87% (inactive).

Consider `COc1cc(O)cc(C)c1C(=O)O[C@@H]1[C@H](O)[C@@H](CO)O[C@H]1n1ccc(=O)[nH]c1=O`, for which the Potency was 2.82 µM (active).

For `CCC(=O)c1cc(-c2ccc(Cl)cc2)n(-c2ccc(S(N)(=O)=O)cc2)c1C`, the Potency was 20.6 µM (active).

Regarding `O=C(OC[C@H]1O[C@@H](Oc2ccccc2COC(=O)C2(O)C=CCCC2O)[C@H](O)[C@@H](O)[C@@H]1O)c1ccccc1` (some centres undefined), the “viability (% of control)” value is 82.1% [at 17.3 µM] (inactive).

For `CCc1c(Cl)c(O)c(Cl)c(O)c1C(=O)O[C@H]1[C@H](O)[C@H](OC)[C@H](OC/C2=C\C=C\C[C@H](O)/C(C)=C\[C@H](CC)[C@@H](O[C@@H]3OC(C)(C)[C@@H](OC(=O)C(C)C)[C@H](O)[C@@H]3O)/C(C)=C/C(C)=C/C[C@@H]([C@@H](C)O)OC2=O)O[C@@H]1C`, the Potency is 7.09 µM (active).

Regarding `Cc1c(C(=O)NCCCO)cnn1-c1nc(-c2cccc(C(F)(F)F)c2)cs1`, the Potency is 14.6 µM (active).

For the compound `COc1cc(/C=C/C(=O)O[C@@H]2O[C@H](CO)[C@@H](O)[C@H](O)[C@H]2O)ccc1O`, the “viability (% of control)” value is 76.2% (inactive).

As to `CCC(NC(=O)CC(NC(=O)C(CO)NC(=O)C(CC)NC(=O)c1ccc[nH]1)c1ccccc1)C(=O)O` (centres undefined), the “viability (% of control)” value is 80% [at 17.3 µM] (inactive).

Turning to `CN1CCN(C2Cc3ccccc3Sc3ccc(Cl)cc32)CC1` (centres undefined), the Potency is 3.35 µM (active).

With `C[C@@H]1O[C@@H](OC2C(O[C@H]3[C@H](O[C@H]4CC[C@@]5(C)C(CC[C@]6(C)C5CC=C5C7CC(C)(C)CC(O)[C@]7(C)CC[C@]56C)C4(C)C)O[C@H](C(=O)O)[C@@H](O)[C@@H]3O)OC(CO)C(O)C2O)[C@H](O)[C@H](O)[C@H]1O` (some centres undefined), the viability (% of control) is 84.2% [at 9.25 µM] (inactive).

For `CCOC(=O)c1ccc(N(C)c2csc(-c3ccccc3)n2)cc1`, the “viability (% of control)” value is 80.9% (inactive).

Turning to `Cc1cc(-c2nncc3c(C(C)(C)C)c(OCc4ncnn4C)nn23)no1`, the “viability (% of control)” value was 64.6% (inactive).

As to `O=C(O[C@H]1[C@@H]2C[C@@H]3OC[C@](O)([C@@H]1Cl)[C@H]2C(O[C@@H]1O[C@H](CO)[C@@H](O)[C@H](O)[C@H]1O)O3)c1ccc(O)c(O)c1` (some centres undefined), the “viability (% of control)” value is 80.1% [at 17.3 µM] (inactive).

For the compound `CC(=O)N[C@H]1[C@H](O[C@H]2CC[C@@]3(C)C(CC[C@]4(C)C3CC=C3[C@@H]5CC(C)(C)CC[C@]5(C(=O)OC5OCC(O)C(O)C5O)CC[C@]34C)C2(C)C)O[C@H](COC2OC(C)C(O)C(OC3OC(C)C(O)C(O)C3O)C2O)[C@@H](O)[C@@H]1O` (some centres undefined), the viability (% of control) was 83.4% [at 9.25 µM] (inactive).

`Oc1cccc(Nc2ccnc3[nH]c4ccccc4c23)c1`: the Potency was 1.84 µM (active).

With `Cc1c(Cl)cccc1S(=O)(=O)Nc1nc(NCCc2ccccc2)nc2c1CN(Cc1ccccc1)CC2`, the Potency is 16.4 µM (active).

For the compound `CC(=O)NCCNc1cc(Cl)nn2c(-c3cccc(S(=O)(=O)N(C)C)c3)c(C)nc12`, the Potency was 1.46 µM (active).

On to `C[C@@H]1O[C@@H](O[C@H]2[C@H](O)[C@@H](O)[C@H](OC(=O)[C@]34CCC(C)(C)C[C@H]3C3=CCC5[C@@]6(C)CC[C@H](O[C@@H]7O[C@H](C(=O)O)[C@@H](O)[C@H](O)[C@H]7O)C(C)(C)C6CC[C@@]5(C)[C@]3(C)CC4)O[C@@H]2CO)[C@H](O)[C@H](O)[C@H]1O` (some centres undefined), for which the viability (% of control) is 72.1% [at 9.25 µM] (inactive).

Consider `CN(c1ccccc1CNc1nc(Nc2ccc3c(c2)CC(=O)N3)ncc1C(F)(F)F)S(C)(=O)=O`, for which the Potency is 0.291 µM (active).

`CN(CCO)C1CCN(c2ccc(Nc3ncc4c5ccnc(F)c5n(C5CCCC5)c4n3)nc2)CC1`: the Potency was 0.0355 µM (active).

Regarding `COc1cc2c(cc1O)CC[C@@H]1[C@@H]2CC[C@]2(C)[C@@H](O)CC[C@@H]12`, the Potency was 0.833 µM (active).

For `CC(=O)c1c(OCCN2CCCCC2)c(OCCC(C)c2ccc(F)cc2)c2oc(C)nc2c1C` (centres undefined), the Potency was 10.3 µM (active).

As for `CC[C@@H]1C(=O)O[C@]23C=C[C@@H]4C(C(=O)OC)=CO[C@H](O[C@@H]12)[C@@H]43`, the Potency was 3.66 µM (active).

For `O=C(O)CCc1cc2ccoc2cc1O[C@@H]1O[C@H](CO)[C@@H](O)[C@H](O)[C@H]1O`, the “viability (% of control)” value is 88.6% (inactive).

For `CC(=O)O[C@@](C)(C(=O)/C=C/C(C)(C)O)[C@H]1[C@H](O)C[C@@]2(C)[C@@H]3CC=C4[C@@H](C=C(O)C(=O)C4(C)C)[C@]3(C)C(=O)C[C@]12C`, the Potency was 0.317 µM (active).

Consider `COc1cc(C(=O)O)ccc1OC1OC(CO)C(O)C(O)C1O` (centres undefined), for which the “viability (% of control)” value is 85.1% (inactive).

Consider `C/C(=N\N=C(N)N)c1ccc(NC(=O)Nc2ccc(/C(C)=N/N=C(N)N)cc2)cc1`, for which the Potency is 2.06 µM (active).

With `CC1OC(OC2C(O)C(C(=O)O)OC(OC3CCC4(C)C(CCC5(C)C4C=CC4=C6CC(C)(C)CC(O)C6(C)CCC45C)C3(C)C)C2OC2OCC(O)C(O)C2O)C(O)C(O)C1O` (centres undefined), the viability (% of control) is 89.1% [at 9.25 µM] (inactive).

Take `O=C(CC1CC(c2ccc(F)cc2F)=NO1)N1CCOCC1` (centres undefined): the “viability (% of control)” value was 80.4% (inactive).

Regarding `O=C1C=CC2OC(c3ccccc3)C(O)C2O1` (centres undefined), the Potency was 6.51 µM (active).

As to `CCC(C)C(N)C(=O)NCCN1CCOCC1` (centres undefined), the “viability (% of control)” value is 94.1% (inactive).

In the case of `O=C(CCCCCCC(=O)Nc1ccc(C2OC(CSc3nc(-c4ccccc4)c(-c4ccccc4)o3)CC(c3ccc(CO)cc3)O2)cc1)NO` (centres undefined), the Potency is 7.31 µM (active).

As for `C=C1C(=O)O[C@H]2C3=C(C)CCC[C@]3(C)C(=O)C[C@@H]12`, the Potency was 1.3 µM (active).

Consider `CCOc1ccc(Cc2nc(-c3c(C)nc4ccccn34)cs2)cc1`, for which the Potency is 0.0366 µM (active).
